High-throughput results as filed in PubChem BioAssay.
The list is a sample of the results.
aSyn UTR act: Activators via SNCA 5'UTR binding, MLPCN. alpha-synuclein 5'UTR reporter, activators screen. activity score, % (tested at 7.5 µM), hits read low. 7.1% of 300,000 active. AID 1814; in the data active = activity score below about -60%
Starred values were filed as active, the others as inactive.

What do the screens show for `CN(C)c1ccc(/C=N/NC(=O)c2ccco2)cc1`?
aSyn UTR act: -78*

What do the screens show for `S=c1[nH]nc(-c2ccco2)n1/N=C/C(Cl)=C/c1ccccc1`?
aSyn UTR act: -172*

How did CC(C)(C)c1ccc(OCc2ccc(C(=O)Nc3cccnc3)o2)cc1 do in these assays?
aSyn UTR act: -170*

Results for O=C(O)c1ccccc1N/N=C\c1ccnc2ccccc12 ?
aSyn UTR act: 76

What do the screens show for `CS(=O)(=O)c1nc(S(=O)(=O)c2ccc(Cl)cc2)c(N2CCC3(CC2)OCCO3)s1`?
aSyn UTR act: -156*

What do the screens show for `CCn1cc(Br)c(C(=O)Nc2ccc(Cl)c(Cl)c2)n1`?
aSyn UTR act: -151*

What do the screens show for `COC(=O)C1=C(N)Oc2cc(N(C)C)ccc2C1c1ccccc1OC` (stereo not given)?
aSyn UTR act: 83

What do the screens show for `O=C(Nc1nnc(CC2=CCCCC2)s1)c1cccs1`?
aSyn UTR act: -93*

Results for COc1cccc(-c2nnc(NC(=O)C(C)C)o2)c1 ?
aSyn UTR act: -67*

Results for Cc1ccc(N=C/C(C(=O)C(F)(F)F)=C(\O)c2ccco2)cc1Cl ?
aSyn UTR act: -184*

How did C=CCNC(=O)c1c(Cl)cnn1-c1ccc(C)cc1 do in these assays?
aSyn UTR act: -95*

How did Cc1c(-c2ccccc2)nnn1-c1ccc(F)cc1F do in these assays?
aSyn UTR act: -93*

What do the screens show for `O=C(O)c1ccccc1NN=C1CCCCC1`?
aSyn UTR act: -192*

How did CC(=O)Nc1ccc(-c2csc(-c3cccnc3)n2)cc1 do in these assays?
aSyn UTR act: -112*

Results for Cc1ccnc(N(C(=O)c2cccs2)C(=O)c2cccs2)c1 ?
aSyn UTR act: -157*

How did O=C1N=C(N2CCCCC2)S/C1=C\c1cn[nH]c1-c1ccccc1 do in these assays?
aSyn UTR act: -78*

What do the screens show for `COC(=O)c1sc(NC(=O)COc2ccccc2)nc1C`?
aSyn UTR act: -142*

How did O=C(Nc1nccs1)c1ncc(Cl)c(Cl)c1Cl do in these assays?
aSyn UTR act: -76*

What do the screens show for `O=C1C2C3C=CC(C3)C2C(=O)N1c1ccc(-c2nc3ccccc3o2)cc1` (stereo not given)?
aSyn UTR act: -152*

Results for c1ccc(CNc2ncnc3c2cnn3-c2ccccc2)cc1 ?
aSyn UTR act: -256*

What do the screens show for `Cc1ccc(C(=O)Nc2ccc3nc(C)sc3c2)s1`?
aSyn UTR act: -206*

What do the screens show for `CCOc1ccc(NC(=O)c2oc3ccccc3c2NC(=O)CC)cc1`?
aSyn UTR act: -123*

How did O=[N+]([O-])c1ccc(-c2nnc(S)n2-c2ccccc2)cc1 do in these assays?
aSyn UTR act: -95*

How did CCOc1ccc(NC(=O)c2ccccc2-c2ccccc2C(=O)O)cc1 do in these assays?
aSyn UTR act: -63*

How did Cc1ccc(C(=O)N/N=C2\CCc3ccccc32)c(C)c1 do in these assays?
aSyn UTR act: -139*

How did Clc1ccc(/C=N/Nc2nnc(-c3ncc[nH]3)c3ccccc23)cc1 do in these assays?
aSyn UTR act: -169*

Results for Cc1ccccc1-c1noc(-c2ccccc2F)n1 ?
aSyn UTR act: -259*

What do the screens show for `CCOC(=O)c1ccc2nc(NC(C)=O)sc2c1`?
aSyn UTR act: -126*

What do the screens show for `C/C(=N/NC(=O)c1ccc2c(c1)OCO2)c1ccc(Br)s1`?
aSyn UTR act: -89*

How did CCCn1c(-c2cccc([N+](=O)[O-])c2)nc2c1c(=O)[nH]c(=O)n2Cc1ccccc1 do in these assays?
aSyn UTR act: 54

How did CC(=O)N(C1=C(Cl)C(=O)c2ccccc2C1=O)C1CCCCC1 do in these assays?
aSyn UTR act: 58

How did O=C(/C=C/c1ccco1)NC(=S)Nc1nc(-c2ccc3ccccc3c2)cs1 do in these assays?
aSyn UTR act: -94*

How did COc1ccc2cc(-c3ccccc3)c(=O)oc2c1 do in these assays?
aSyn UTR act: -72*

What do the screens show for `CC(=O)Nc1ccc(-c2nnc(SCC(=O)c3ccc4c(c3)Cc3ccccc3-4)n2C)cc1`?
aSyn UTR act: -62*

What do the screens show for `Cc1ccc(N2C(=O)c3ccccc3NC2(C(=O)O)c2ccccc2)cc1Cl` (stereo not given)?
aSyn UTR act: -68*

Results for O=C(COc1ccccc1CNCc1ccccc1)Nc1ccccc1 ?
aSyn UTR act: -91*

How did COc1cccc(Cn2c(=O)sc3ccccc3c2=O)c1 do in these assays?
aSyn UTR act: -79*

What do the screens show for `CCN(CC)C(=O)Oc1ccc2c(=O)c(-c3ccccc3)coc2c1`?
aSyn UTR act: -90*

What do the screens show for `O=C(CSc1nc2ccsc2c(=O)n1NC(=O)c1ccccc1)NCc1ccco1`?
aSyn UTR act: -70*

What do the screens show for `CC(=O)Nc1ccc(-c2csc(NCc3ccccc3)n2)cc1`?
aSyn UTR act: -75*

Results for COc1ccc2nc(Nc3ccccc3OC)sc2c1 ?
aSyn UTR act: -154*

What do the screens show for `CC(C)C(=O)Nc1cccc(-c2cnc3ccccc3n2)c1`?
aSyn UTR act: -115*

What do the screens show for `Cc1nn(-c2nc3ccccc3s2)c(C)c1Oc1ccccc1O`?
aSyn UTR act: -77*

How did O=C(COC(=O)c1cccs1)Nc1nc(-c2ccccc2)cs1 do in these assays?
aSyn UTR act: -90*

How did O=C(NC12CC3CC(CC(C3)C1)C2)c1ccc(-c2ccc(Br)cc2)o1 do in these assays?
aSyn UTR act: -246*

Results for COc1ccc(-c2noc(-c3ccoc3C)n2)cc1OC ?
aSyn UTR act: -132*

What do the screens show for `CC(NC(=O)CCl)c1ccccc1Br` (stereo not given)?
aSyn UTR act: -99*

What do the screens show for `Cc1ccnc(NC(=O)CCCNC(=O)c2ccc(Cl)cc2)c1`?
aSyn UTR act: -182*

What do the screens show for `CN(C)C(=O)COc1ccc2cc(-c3ccccc3)c(=O)oc2c1`?
aSyn UTR act: -91*

What do the screens show for `Oc1[nH]c2ccc(Br)cc2c1N=Nc1ccc(C(F)(F)F)cn1`?
aSyn UTR act: -68*

What do the screens show for `C[n+]1c(/C=C/c2ccc(O)cc2)ccc2ccccc21`?
aSyn UTR act: -172*

Results for Cc1nc(NCCc2ccc(S(N)(=O)=O)cc2)c2c3c(sc2n1)CCC3 ?
aSyn UTR act: -116*

How did CCOc1c(Cl)cc(C(=O)Nc2cccc(C(=O)O)c2)cc1Cl do in these assays?
aSyn UTR act: -80*

What do the screens show for `CCOc1ccc(/C=C\C(C)=N\O)cc1`?
aSyn UTR act: -150*

How did Cc1ccc(NC(=O)C2C3C=CC4(CN(Cc5cccnc5)C(=O)C24)O3)cc1 (stereo not given) do in these assays?
aSyn UTR act: -80*

How did CCCCCc1ccc(-c2cn(Cc3ccc(C(=O)c4ccccc4)cc3)nn2)cc1 do in these assays?
aSyn UTR act: -138*

How did CCN1CCN(C(=O)/C=C/c2c(F)cccc2Cl)CC1 do in these assays?
aSyn UTR act: -90*

How did CC(C)(C)C1=CC=C(C(C)(C)C)C(=O)C1=O do in these assays?
aSyn UTR act: -73*

How did Cc1cccc(-n2ncc3c(NCCCn4ccnc4)ncnc32)c1 do in these assays?
aSyn UTR act: -129*

What do the screens show for `O=C(Nc1ccc2c(c1)OCO2)NC1(C(F)(F)F)Oc2ccccc2O1`?
aSyn UTR act: -96*

Results for Cc1nc(Nc2ccccc2)sc1C ?
aSyn UTR act: -112*

Results for NC(=O)c1ccc(NC(=O)C#Cc2ccccc2)cc1 ?
aSyn UTR act: -112*

What do the screens show for `COc1cc(C(=S)N2CCCC2)ccc1OCc1ccccc1`?
aSyn UTR act: -67*

How did N#C/C(=C\c1ccc(OCc2ccccc2)cc1)C(N)=O do in these assays?
aSyn UTR act: -92*

How did Nc1c(C(=O)Nc2cccc(F)c2)nnn1-c1ccc2c(c1)OCCO2 do in these assays?
aSyn UTR act: -101*
